Measured values published in PubChem BioAssay AID588413 (Sanford-Burnham Center for Chemical Genomics, 2011).
Among all 340,000 compounds or so, about 2,500 (0.74%) were called active. Shown is part of a subset that was picked to be rich in actives. A number with no mark means an inactive call.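 The calls were made as follows: active = inhibition above about 55% (limit read from the data); inactive = the rest.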

Experiment: blockers of Gli reporter signaling – luciferase luminescence, Sufu-KO-LIGHT cells, uHTS, primary screen (AID 588413);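 also: 0% = DMSO-treated cells and 100% = wells with medium but no cells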
Conditions: Sufu-KO-LIGHT fibroblasts, at 5 µM, hits give high values

Structure (SMILES)	inhibition
O=C(O)CCCCCCCCc1cn(CN2C(=O)c3ccccc3C2=O)nn1	-12.6%
c1ccc(-n2nnnc2N2CCOCC2)cc1	94.8% (active)
CC(CN1CCC(n2nccc2NC(=O)C2CCCC2)CC1)c1ccccc1 (stereo not drawn)	8.83%
O=C(N/N=C/c1ccccn1)C12CC3CC(CC(C3)C1)C2	-2.98%
CCc1nc2sc3c(Cl)ncnc3c2c2c1CCCC2	-1.03%
O=C1Nc2ccc(Br)cc2/C1=N/N=C/C1=C(N2CCOCC2)C(=C\c2ccccc2)/CC1	20.5%
Cc1ccc2nc(SCC(=O)NC3CCCC3)[nH]c2c1	19.8%
Cc1ccc(N=Cc2c(O)n(-c3nccs3)c(=O)c3ccccc23)c(C)c1	-4.34%
Cc1ccc(CN(CC(=O)NC2CCCCC2)C(=O)c2csnn2)cc1	-19.5%
COc1cccc(/C=N/NC(=O)CNC(=O)c2ccc(S(=O)(=O)N3CCOCC3)cc2)c1OC	3.3%
NS(=O)(=O)c1ccc(CCNC(=O)CCCn2c(SCC(=O)N3CCCC3)nc3ccsc3c2=O)cc1	79.4% (active)
COc1cccc(CC(=NO)c2cccc(OC)c2)c1	-2.96%
CCC1CCCCN1C(=O)CSc1nc2c(c(=O)n1C)SC(C)C2 (stereo not drawn)	1.3%
COc1ccccc1CNC(=O)C1CCN(c2nc3ccccc3o2)CC1	79.4% (active)
COc1cccc(NC(=S)NC(=O)c2c(Cl)c(C)nn2C)c1	-24.8%
CCCCNCCS(=O)(=O)NCc1ccccc1	-0.46%
Cc1ccc(-c2ccc(=O)n(CC(=O)NCCCN3CCCCC3)n2)cc1	5.01%
O=C1/C(=C\c2ccc([N+](=O)[O-])cc2)CS(=O)(=O)C/C1=C/c1ccc([N+](=O)[O-])cc1	65.4% (active)
O=c1c2ccccc2ncn1/N=C/c1ccccc1	20.9%
COc1cccc(NC(=O)Cn2cnc3sc(C)c(S(=O)(=O)N4CCN(C)CC4)c3c2=O)c1	-2.51%
CCN(CC)CCCN=Cc1c(O)n(-c2ccc(C)cc2)c(=O)c2ccccc12	-0.11%
CCCCn1c(SCC(=O)N2CCC(C(=O)OCC)CC2)nc2cc(S(N)(=O)=O)ccc21	6.66%
Cc1cc(S(=O)(=O)N2CCOCC2)ccc1OCC(=O)Nc1cccc(C(F)(F)F)c1	-8.26%
Cc1ccc(-n2c(O)c(C=Nc3ccc(S(=O)(=O)Nc4ncccn4)cc3)c3ccccc3c2=O)cc1C	-0.18%

Structure (SMILES)	inhibition
Cc1ccccc1CS(=O)(=O)CC1(O)CCN(C(=O)c2cccc(C(F)(F)F)c2)CC1	0.32%
COc1ccc(OC)c(CNC(=O)C2CCCN(c3nc4ccccc4o3)C2)c1 (stereo not drawn)	1.69%
C[C@@H]1NS(=O)(=O)c2cc(Cl)ccc2O[C@@H]1c1ccccc1	-5.11%
CCC(C)Cn1c(O)cc2nn(-c3nc4ccccc4s3)c(=O)c-2c1C (stereo not drawn)	83.4% (active)
CCOC(=O)c1ccccc1NC(=O)c1c(N)n(C)c(=O)[nH]c1=O	5.02%
CCN(CC)CCCC(C)n1c2nc(=O)[nH]c(=O)c-2nc2cc(Cl)ccc21 (stereo not drawn)	83.6% (active)
COc1ccccc1C(CNC(=O)c1cccc(NS(=O)(=O)c2ccc(Br)cc2)c1)N(C)C (stereo not drawn)	4.43%
COc1ccc(OC)c(C2C3=C(N=c4s/c(=C\c5cccc(O)c5)c(=O)n42)c2ccccc2CC3)c1 (stereo not drawn)	-4.15%
Cc1ccc(C(=O)NC(=S)NCCN2CCOCC2)cc1	-9.17%
COc1ccc(CS(=O)/C(Cl)=C(/Cl)C(=O)Nc2ccc(OC)nc2)cc1 (stereo not drawn)	68.1% (active)
COc1ccc(F)cc1C(=O)C1CCCN(C(=O)CCc2ccccn2)C1 (stereo not drawn)	12.7%
COc1cc(Cl)c(C)cc1NC(=O)CN1CCCCCC1	40.6%
CCC1([N+](=O)[O-])COC(c2ccc(C(C)C)cc2)OC1 (stereo not drawn)	-31.9%
COc1ccc(CCNC(=O)CCn2c(=O)c3ccccc3n(CC(=O)NCC3CCCO3)c2=O)cc1OC (stereo not drawn)	2.58%
O=[N+]([O-])c1cc([N+](=O)[O-])c(Oc2cc(F)cc(F)c2F)cc1NN1CCCCC1	-2.49%
COc1ccc(C(=O)NC2CCCc3c2cnn3-c2cccc(C)c2C)c(OC)n1 (stereo not drawn)	57% (active)
C=CCNC(=S)/N=c1/ccccn1Cc1ccccc1	67.3% (active)
CCN(Cc1cc2cc(C)ccc2[nH]c1=O)S(=O)(=O)c1ccccc1	0.68%
CC1CCN(Cc2nc3c(c(=O)n(C)c(=O)n3C)n2CCc2ccccc2)CC1	0.83%
CCN(CC(=O)Nc1cc(Cl)ccc1C)C(=O)CSCc1ccc(C)cc1	62.8% (active)
CCOc1cccc(C(=O)Nc2cnn(Cc3ccccc3)c2)c1	-43.8%
C=CC[C@H](CC(=O)OC(C)(C)C)C(=O)OC[C@H]1CCCN1C(=O)[C@H](CC=C)CC(=O)N(CCO)Cc1ccccc1	7.8%
O=C(CCS(=O)(=O)c1cccc2nonc12)NCCc1ccccc1Cl	4.43%
O=C(Nc1ccccc1C(=O)Nc1ccncc1)c1ccc([N+](=O)[O-])cc1	-25.8%
